The target in assay [1] is Thyrotropin receptor (Homo sapiens) (UniProt P16473). As to the kind of experiment: qHTS assay to identify small molecule agonists of the thyroid stimulating hormone receptor (TSHR) signaling pathway (AID 1224843; calls by dose curve; note: nearly all actives have a fitted effect of over 45% in size). In a few lines: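 HEK293 cells stably bearing the thyrotropin receptor were plated at 800 cells/well and challenged with compound (30 min, RT). Accumulated cAMP was quantified via cAMP-d2 competing for cryptate-tagged antibody.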
Chain of Thyrotropin receptor (Homo sapiens) (P16473 whole entry, looked up): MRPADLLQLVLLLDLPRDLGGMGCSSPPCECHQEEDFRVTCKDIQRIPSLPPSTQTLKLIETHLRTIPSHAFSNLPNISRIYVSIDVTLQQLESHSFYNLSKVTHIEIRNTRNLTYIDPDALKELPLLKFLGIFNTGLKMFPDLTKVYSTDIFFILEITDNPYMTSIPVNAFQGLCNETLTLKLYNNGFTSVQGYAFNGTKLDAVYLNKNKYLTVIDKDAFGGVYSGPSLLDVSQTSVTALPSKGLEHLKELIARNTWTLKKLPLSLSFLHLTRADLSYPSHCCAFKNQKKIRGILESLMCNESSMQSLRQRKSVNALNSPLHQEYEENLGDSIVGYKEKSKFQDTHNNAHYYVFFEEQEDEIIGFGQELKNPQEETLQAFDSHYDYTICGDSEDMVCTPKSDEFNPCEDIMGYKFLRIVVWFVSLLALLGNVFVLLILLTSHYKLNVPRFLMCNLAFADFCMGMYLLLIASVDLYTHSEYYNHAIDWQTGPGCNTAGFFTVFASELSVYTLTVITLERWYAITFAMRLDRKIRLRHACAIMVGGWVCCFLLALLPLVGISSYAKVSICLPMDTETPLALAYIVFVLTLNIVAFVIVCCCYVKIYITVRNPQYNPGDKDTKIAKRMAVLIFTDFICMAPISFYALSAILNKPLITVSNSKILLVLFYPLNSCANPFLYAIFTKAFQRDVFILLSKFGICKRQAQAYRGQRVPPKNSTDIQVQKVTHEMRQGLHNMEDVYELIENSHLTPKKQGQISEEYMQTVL
(In general: qHTS replaces the single test concentration by a dilution series.)

Assay [2] is described as follows: qHTS assay to identify small molecule agonists of the hypoxia (HIF-1) signaling pathway - cell viability counter screen (AID 1224844; calls by dose curve; note: nearly all actives have a fitted effect of over 50% in size). Summed up:
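HRE-bla ME-180 cells, 2,000/well in 0.5% dialyzed FBS medium, treated 17 h at 37C with compounds. Viability read in the same wells as the bla reporter, by CellTiter-Glo luminescence after 30 min at room temperature.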

A short description of assay [3]: qHTS assay to identify small molecule agonists of the hypoxia (HIF-1) signaling pathway (AID 1224846; active = well fitted activation curve with a large enough effect in the signal ratio in the repeat runs, not every such curve was filed as active; the % refers to the signal ratio). In a few lines: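 HRE-bla ME-180 beta-lactamase reporter cells in medium with 0.5% dialyzed FBS, pre-incubated 5 h then exposed to compounds 17 h at 37C, 5% CO2; reporter induction read with CCF4-AM FRET substrate.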
Assay [4] is described as follows: qHTS assay to identify small molecule agonists of H2AX - cell viability counter screen (AID 1224847; calls by dose curve;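 note: wild-type CHO-K1 cells; top concentration of the series differs between compounds; nearly all actives have a fitted effect of over 30% in size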). In a few lines:
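CHO-K1 cells plated overnight at 37C, then exposed 3 h at 37C to compounds at 15 concentrations (0.76% DMSO final). Viability by CellTiter-Glo luminescence after 30 min at room temperature.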

A short description of assay [5]: qHTS RealTime-Glo MT Cell Viability Assay in HepG2 cells - 24 hour (AID 1224867). Note: nearly all actives have a fitted effect of over 50% in size. Summed up: (§1)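 Cells + NanoLuc/prosubstrate dispensed (600 cells/well) → 5 h at 37 C/5% CO2 → compounds in DMSO transferred → 40 h incubation at 37 C, luminescence read at 0, 8, 16, 24, 32, 40 h.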
Assay [6] in a line: qHTS RealTime-Glo MT Cell Viability Assay in HEK293 cells - 32 hour (AID 1224868). Note: nearly all actives have a fitted effect of over 50% in size. Note: potency is the fitted concentration of half-maximal effect. Summed up:
(§2)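 Tox21 10K qHTS, HEK293, 600 cells/well, RealTime-Glo reagent co-dispensed with cells; 5 h preincubation, compound by pintool, 37 C, luminescence at 0–40 h.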

A short description of assay [7]: A CellTox Green Cytotoxicity Assay to monitor cytotoxicity in HEK293 cells - 0 hour (AID 1224869). Note: nearly all actives have a fitted effect of over 50% in size. Summed up:
(§3)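 HEK293 cells, 600/well, were preincubated 5 hours and then exposed to compounds at 37 C for up to 40 hours. A cell-impermeant cyanine dye staining dead-cell DNA was read by fluorescence at 0, 8, 16, 24, 32 and 40 h time points.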

A short description of assay [8]: qHTS RealTime-Glo MT Cell Viability Assay in HepG2 cells - 40 hour (AID 1224870). Note: nearly all actives have a fitted effect of over 50% in size. Summed up:
(§4)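 Real-time viability: cells seeded at 600 per well together with NanoLuc and cell-permeant prosubstrate, compounds added after 5 h incubation. Luminescence tracked at 0, 8, 16, 24, 32 and 40 h of exposure.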

Assay [9] in a line: A CellTox Green Cytotoxicity Assay to monitor cytotoxicity in HEK293 cells - 40 hour (AID 1224871). Note: nearly all actives have a fitted effect of over 45% in size. Note: potency is the fitted concentration of half-maximal effect. In a few lines: as §3
Assay [10] in a line: qHTS RealTime-Glo MT Cell Viability Assay in HEK293 cells - 16 hour (AID 1224872). Note: nearly all actives have a fitted effect of over 50% in size. Note: potency is the fitted concentration of half-maximal effect. In a few lines:
as §2

Assay [11] in a line: qHTS RealTime-Glo MT Cell Viability Assay in HEK293 cells - 40 hour (AID 1224874). Note: nearly all actives have a fitted effect of over 50% in size. Note: potency is the fitted concentration of half-maximal effect. The note with it: RealTime-Glo luminescence; max response: active compounds read low. In a few lines: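 600 cells/well were plated with the nonlytic NanoLuc/prosubstrate reagent, pre-incubated 5 h, then given 23 nL of compound in DMSO. Incubation at 37 C for 40 h, with luminescence from viable-cell-reduced substrate read repeatedly from 0 h.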

Assay [12] is described as follows: A CellTox Green Cytotoxicity Assay to monitor cytotoxicity in HEK293 cells - 24 hour (AID 1224875). Note: nearly all actives have a fitted effect of over 45% in size. Note: potency is the fitted concentration of half-maximal effect. Summed up: as §3
Assay [13] is described as follows: A CellTox Green Cytotoxicity Assay to monitor cytotoxicity in HepG2 cells - 16 hour (AID 1224876). Note: nearly all actives have a fitted effect of over 45% in size. In a few lines:
(§5)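 HepG2 cells, 600/well, preincubated 5 h with CellTox Green dye, then exposed to Tox21 compounds in DMSO at 37 C for up to 40 h. Dead-cell DNA fluorescence read at the indicated time point.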

The nature of assay [14]: qHTS RealTime-Glo MT Cell Viability Assay in HepG2 cells - 32 hour (AID 1224877). Note: nearly all actives have a fitted effect of over 55% in size. In a few lines: as §1
Assay [15] in a line: A CellTox Green Cytotoxicity Assay to monitor cytotoxicity in HepG2 cells - 24 hour (AID 1224878). Note: nearly all actives have a fitted effect of over 45% in size. Summed up:
as §5

Assay [16] in a line: A CellTox Green Cytotoxicity Assay to monitor cytotoxicity in HepG2 cells - 40 hour (AID 1224879). Note: nearly all actives have a fitted effect of over 40% in size. Summed up: as §5
Assay [17] in a line: qHTS assay to identify small molecule antagonists of the estrogen related receptor (ERR) signaling pathway from Tox21 library (AID 1224848). Note: nearly all actives have a fitted effect of over 50% in size. Note: potency is the fitted concentration of half-maximal effect. In a few lines:
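Reading was by luminescence 30 min after ONE-Glo addition. Before that, ERR cells at 2,000 per well had rested 6 h at 37 C/5% CO2 and then received pin-tooled compounds in DMSO for 18 h at 37 C.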

The nature of assay [18]: qHTS assay to identify small molecule agonists of the estrogen related receptor (ERR) signaling pathway from Tox21 library (AID 1224849; calls by dose curve; note: nearly all actives have a fitted effect of over 15% in size). The note with it: ERR reporter cell line, ONE-Glo luciferase, 18 h; at 92.4 µM (top of the series) unless noted. In a few lines:
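ERR reporter cells (NTP line) pre-incubated 6 hours at 37 C, then exposed to compounds for 18 hours at 37 C. ONE-Glo luciferase luminescence was read after 30 minutes at room temperature.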

Assay [19] can be described thus: qHTS RealTime-Glo MT Cell Viability Assay in HepG2 cells - 8 hour (AID 1224873). Note: nearly all actives have a fitted effect of over 55% in size. Summed up:
as §4

Assay [20] in a line: qHTS assay to identify small molecule agonists of H2AX (AID 1224845; active = well fitted activation curve with a large enough effect in the signal ratio in the repeat runs, not every such curve was filed as active; the % refers to the signal ratio). Summed up:
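Phospho-H2AX Ser139 measured by HTRF (ex 320 nm; em 665 and 620 nm) after 24 hr antibody incubation. Compounds, 15 concentrations, 0.76% DMSO, were applied to CHO-K1 cells for 3hr at 37C before lysis.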

Seven compounds from PubChem BioAssay (Tox21) can be followed below.

Unmarked numbers belong to inactive results. Results filed as inconclusive are left out. Calls of active or inactive are those of the source. Unless noted, calls come from the whole dose curve; as a rule, active = well fitted curve in the direction sought with a large enough effect in the repeat runs; inconclusive = weak or mixed curves; inactive = no such curve, though single readings can be large; an effect the other way counts as inactive or inconclusive.
% is set by controls: 0 for no effect and ±100 for the full control effect.

On to `CC1CN(c2ccccc2)NC1=O` (centres undefined), for which the Potency entry in assay [1], in assay [2], in [4], in assay [5], in assay [6] and in assay [7] was “inactive” in each case. Moreover, the Potency entry in assay [8], in assay [9], in assay [10], in assay [12], in assay [13] and in [14] was “inactive” in each case. Also, the Potency result in [15] and in assay [16] was “inactive” throughout. Besides, the compound was classed as inactive in assay [3]. Moreover, the max response in [11] is -13.5%.
For `CCCCNc1ccc(C(=O)OCCN(CC)CC)cc1`, the Potency entry in assay [1], in [2], in assay [4], in [17], in assay [5] and in [7] was “inactive” in each case. Further, the Potency entry in [8], in assay [9], in [12], in [13], in assay [14] and in assay [15] was “inactive” throughout. Also, the Potency entry in assay [16] is “inactive”. Besides, the compound was called inactive in assay [3] and in assay [19]. Also, the activity change, positive = activation in assay [18] was -11.3% [at 42.5 µM]. Besides, the max response in assay [11] was -22.9%.
On to `O=C1CCCc2ccccc21`, for which the Potency entry in assay [2], in assay [20], in assay [4], in assay [17], in [5] and in [6] was “inactive” each time. Further, the Potency result in assay [7], in [8], in assay [9], in assay [10], in [12] and in [13] was “inactive” each time. For the same compound, the Potency result in [14], in assay [15] and in assay [16] was “inactive” throughout. The outcome in [3] and in assay [19] was inactive. The activity change, positive = activation in assay [18] is 6.42%. Moreover, in assay [11], the max response was 23.3%.
Take `Cc1nc(-c2ccccn2)ncc1C(=O)Nn1cc(C)c2cc(F)ccc21`: the Potency entry in assay [1], in [5], in [7], in [8], in [9] and in assay [12] was “inactive” in each case. Also, the Potency result in assay [13], in assay [14] and in [16] was “inactive” throughout. For the same compound, the Potency in assay [17] is 54.5 µM (active); in [6], 1.55 µM (active); in assay [10], 1.74 µM (active); in assay [11], 1.38 µM (active). For the same compound, the activity change, positive = activation in [18] was -53.1%. For the same compound, the outcome in assay [19] was inactive.
`CCCCCCCCc1ccc(S(=O)(=O)O)cc1`: the Potency result in assay [1], in assay [20], in [4], in assay [5], in assay [6] and in assay [7] was “inactive” in each case. For the same compound, the Potency entry in [8], in assay [10] and in assay [14] was “inactive” throughout. Moreover, the Potency was 54.5 µM (active) in assay [9] and 48.6 µM (active) in [12]. For the same compound, the compound was called inactive in assay [19]. Also, in assay [11], the max response is -16.1%.
With `COc1ccccc1N1CCN(CCCNc2cc(=O)n(C)c(=O)n2C)CC1`, the Potency entry in [1], in assay [2], in assay [20], in [17], in assay [5] and in assay [6] was “inactive” each time. The Potency entry in [7], in assay [8], in assay [9], in [10], in assay [12] and in [13] was “inactive” throughout. The Potency result in assay [14], in [15] and in assay [16] was “inactive” in each case. Further, the activity change, positive = activation in assay [18] is 3.63% [at 42.5 µM]. In addition, in assay [19], the compound was called inactive. Further, the max response in assay [11] was -21.2%.
On to `CN(C)CC[C@@H](c1ccc(Cl)cc1)c1ccccn1`, for which the Potency result in assay [1], in assay [2], in assay [20], in assay [4], in [5] and in assay [6] was “inactive” throughout. In addition, the Potency entry in assay [7], in assay [8], in assay [9], in assay [10], in assay [12] and in assay [13] was “inactive” each time. For the same compound, the Potency result in assay [14] and in assay [16] was “inactive” in each case. Besides, the outcome in [19] was inactive. Moreover, in assay [11], the max response is -0.584%.
